High-throughput results: PubChem, National Center for Advancing Translational Sciences (NCATS)
L3MBTL1 block – L3MBTL1 (human) inhibition; Q9Y468; AlphaScreen L3MBTL1–H3K9me1 peptide binding; Potency, µM (top dose mostly 57.1 µM), for inactives: top-dose activity, negative = inhibition, most hits filed as inhibitors; actives 0.66% (n = 230,000); AID 485360; note: potency is the fitted concentration of half-maximal effect; % is set by controls: 0 for no effect and ±100 for the full control effect; nearly all actives have a fitted effect of over 60% in size
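L3MBTL1 (50 nM) pre-complexed 30 min with biotinylated H3(1-15)K9me1 peptide (75 nM), then compounds added for 30 min at room temperature; AlphaScreen streptavidin donor/nickel chelate acceptor beads (10 ug/mL final) read after 30 min dark incubation.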
JMJD2A Tudor inh – inhibitors of human JMJD2A Tudor domain; O75164; AlphaScreen JMJD2A-Tudor / H3K4me3 peptide binding; Potency, µM (highest dose often 114 µM), for the others: top-dose activity change, negative = inhibition, usual class: inhibitors; actives 4.4% (n = 390,000); AID 504339; note: potency is the fitted concentration of half-maximal effect; % is set by controls: 0 for no effect and ±100 for the full control effect; nearly all actives have a fitted effect of over 50% in size
HP1b binding inh – inhibitors of HP1-beta chromodomain binding to methylated histone tails; AlphaScreen HP1-beta / biotin-H3K9me3 peptide binding; P83916; actives 0.56% (n = 390,000); Potency, µM (highest dose often 114 µM), for the others: top-dose activity change, negative = inhibition, most hits filed as inhibitors; note: potency is the fitted concentration of half-maximal effect; nearly all actives have a fitted effect of over 70% in size
Target sequence (P83916 whole entry, looked up): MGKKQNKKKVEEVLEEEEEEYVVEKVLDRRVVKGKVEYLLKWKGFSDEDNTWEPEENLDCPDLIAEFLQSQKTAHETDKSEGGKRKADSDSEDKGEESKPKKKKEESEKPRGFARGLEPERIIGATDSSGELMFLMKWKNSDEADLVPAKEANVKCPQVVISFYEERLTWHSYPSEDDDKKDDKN
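AlphaScreen: HP1-beta (50 nM) preformed 30 min with biotin-H3(1-18)K9me3 peptide (50 nM) in PBS pH 7.4, 0.01% Tween-20. Compound added for 30 min at RT, then streptavidin donor/nickel chelate acceptor beads (10 ug/mL) for 30 min.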
BAZ2B inh – blocks human BAZ2B. AlphaScreen BAZ2B-H3K14Ac peptide displacement. AID 504333. Q9UIF8. Potency, µM (top dose mostly 114 µM), inactives show at the top dose activity change, negative = inhibition, usual class: inhibitors. actives 4.4% (n = 360,000); note: potency is the fitted concentration of half-maximal effect; % is set by controls: 0 for no effect and ±100 for the full control effect; nearly all actives have a fitted effect of over 60% in size
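AlphaScreen displacement: compounds (up to 110uM) incubated 30 min at room temperature with a preformed 50 nM BAZ2B/50 nM biotinylated H3K14Ac peptide complex in PBS pH 7.4 with Tween-20. Donor and acceptor beads at 10 ug/mL final added, 20 min light-protected before reading.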
G9a inh – G9a (human) methyltransferase inhibition; Q96KQ7; G9a H3K9 monomethylation, AlphaScreen, 2 h; Potency, µM (top dose mostly 102 µM), for inactives: at the highest dose activity, negative = inhibition, actives largely listed as inhibitors; actives 8.8% (n = 350,000); note: potency is the fitted concentration of half-maximal effect; % is set by controls: 0 for no effect and ±100 for the full control effect; nearly all actives have a fitted effect of over 75% in size
Target sequence (Q96KQ7 913-1193 limits assumed): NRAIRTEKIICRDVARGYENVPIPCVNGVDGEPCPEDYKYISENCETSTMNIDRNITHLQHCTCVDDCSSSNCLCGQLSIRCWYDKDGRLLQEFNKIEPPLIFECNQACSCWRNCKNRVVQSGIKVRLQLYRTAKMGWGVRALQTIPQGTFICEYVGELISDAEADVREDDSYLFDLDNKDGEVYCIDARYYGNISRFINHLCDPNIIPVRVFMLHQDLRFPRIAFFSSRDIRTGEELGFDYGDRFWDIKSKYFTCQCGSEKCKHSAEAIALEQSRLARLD
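AlphaScreen detection with an anti-monomethyl H3K9 antibody quantified product after a 2 h room-temperature reaction containing 500 nM biotinylated H3K9 peptide, 20 µM SAM and 20 nM enzyme, which had been preincubated 15 min with compound.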
Sfp inh – blocks B. subtilis Sfp PPTase activity; actives 3.5% (n = 310,000); Potency, µM, for the others: largest response in the series, negative = inhibition, usual class: inhibitors; Biochemical Sfp PPTase activity, qHTS; Q9F4F7;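 note: the enzyme is Sfp with the accession as filed and its product quenches rhodamine fluorescence; potency is the fitted concentration of half-maximal effect; 0% = enzyme reaction without inhibitor and -100% = no enzyme wells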
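Fluorescence-quenching assay: 15 nM Sfp-PPTase preincubated 15 min at room temperature with compound, then 5 uM rhodamine-CoA and 12.5 uM BHQ-2-labelled YbbR peptide added. Fluorescence (ex 525/em 598 nm) read at start and after 30 min; difference gives rate.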
Sfp PPTase conf – confirmation of Bacillus subtilis Sfp PPTase inhibitors; actives 79% (n = 380); Potency, µM (doses to about 114 µM), for the others: at the top dose activity change, negative = inhibition, actives largely listed as inhibitors; AID 2701; shares compounds with Sfp inh; Sfp PPTase enzymatic assay, qHTS titration;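 note: potency is the fitted concentration of half-maximal effect; plate controls were uninhibited Sfp reaction for no effect and no enzyme control for full effect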
Target sequence (Q9F4F7 whole entry, looked up): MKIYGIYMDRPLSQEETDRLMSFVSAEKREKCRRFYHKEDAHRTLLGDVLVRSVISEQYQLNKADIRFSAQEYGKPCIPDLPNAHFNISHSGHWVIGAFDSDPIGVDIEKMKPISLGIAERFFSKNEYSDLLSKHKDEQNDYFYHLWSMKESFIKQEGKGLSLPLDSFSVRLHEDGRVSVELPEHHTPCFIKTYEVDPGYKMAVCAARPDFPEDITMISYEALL
Sfp gel assay – Inhibits B. subtilis Sfp phosphopantetheinylation | shares compounds with Sfp inh | purified Sfp, gel-based phosphopantetheinylation read-out | Potency, µM, usual class: inhibitors | actives 20% (n = 210) | AID 2707;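 active = potency below 100 µM; inconclusive = dose-dependent response but potency above 100 µM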;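 note: band intensities scaled against SCH202676 control wells before curve fitting; potency is an IC50 for inhibitors of Sfp transfer activity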
An asterisk follows results filed as active; ! = not confirmed by another sample; [ ] = dose if it differs, or a comment. Most compounds without a hit are left out; they make up all but 12% or so of the library. Unless noted, calls come from the whole dose curve; as a rule, active = well fitted curve in the direction sought with a large enough effect; inconclusive = small, poorly fitted or top-dose-only effect, or another doubt; inactive = no such curve, though single readings can be large; an effect the other way counts as inactive or inconclusive.

How did Cc1ccc(NC(=O)c2oc3ccccc3c2NC(=O)C23CC4CC(CC(C4)C2)C3)cc1 do in these assays?
JMJD2A Tudor inh: -9%; HP1b binding inh: 24%; BAZ2B inh: inconclusive; G9a inh: -48%[59 µM]

How did Cn1cnc([N+](=O)[O-])c1SCC(=O)NN do in these assays?
L3MBTL1 block: 10%; JMJD2A Tudor inh: -6%; HP1b binding inh: 21%[57 µM]; BAZ2B inh: inconclusive; G9a inh: 7.1µM*; Sfp inh: 56µM*

Results for Cc1ccc(NC(=O)Cn2c(=O)n(Cc3ccccc3)c(=O)c3sc4ccccc4c32)cc1 ?
JMJD2A Tudor inh: -11%; HP1b binding inh: 30%; BAZ2B inh: 1%; G9a inh: -11%[59 µM]

Results for O=C(Cc1ccccc1Nc1c(Cl)cccc1Cl)OCO/N=[N+](\[O-])N1CCCC1 ?
JMJD2A Tudor inh: inconclusive; HP1b binding inh: -8%; Sfp inh: 22µM*; Sfp PPTase conf: 26µM*; Sfp gel assay: inconclusive

What do the screens show for `CCOc1cc(CNc2ccc(N(C)C)cc2)cc(Br)c1OCC(=O)NC(C)(C)C`?
L3MBTL1 block: inconclusive; JMJD2A Tudor inh: 40µM*; HP1b binding inh: 14µM*; BAZ2B inh: 14µM*; G9a inh: 5µM*; Sfp inh: 3.5µM*; Sfp PPTase conf: inconclusive; Sfp gel assay: inconclusive

How did COc1ccc2[nH]c(-c3ccccc3)cc(=O)c2c1 do in these assays?
G9a inh: 1%; Sfp inh: 3%

How did CCOc1ccccc1-n1nnc(-c2nsc(NC(=O)c3ccc(C)cc3)n2)c1C do in these assays?
JMJD2A Tudor inh: -23%; HP1b binding inh: 12%; BAZ2B inh: 1%; G9a inh: 0%[59 µM]

What do the screens show for `CCCC[C@H]1CCCO[C@@](C(=O)NCc2cc(C)n(C)n2)(C(F)(F)F)C1`?
JMJD2A Tudor inh: -9%; HP1b binding inh: 36%; Sfp inh: 11%

What do the screens show for `Cc1ccccc1NC(=O)CSc1nnc(-c2ccco2)c(-c2ccco2)n1`?
L3MBTL1 block: -90%; JMJD2A Tudor inh: 50µM*; HP1b binding inh: 16µM*; BAZ2B inh: 25µM*; G9a inh: 13µM*; Sfp inh: 10µM*; Sfp PPTase conf: 6.6µM*

How did CCc1ccc(NC(=O)C2CCN(C(=O)N3CC(CC)Oc4ccccc43)CC2)cc1 (stereo not drawn) do in these assays?
JMJD2A Tudor inh: inconclusive; HP1b binding inh: 11%; BAZ2B inh: inconclusive; G9a inh: inconclusive

How did COC(=O)c1cccc(-n2c(CCC(=O)O)ccc2-c2cccs2)c1 do in these assays?
L3MBTL1 block: -13%; JMJD2A Tudor inh: -11%[11.4 µM]; HP1b binding inh: 16%; BAZ2B inh: 71µM*!; G9a inh: inconclusive; Sfp inh: 4µM*; Sfp PPTase conf: 21µM*; Sfp gel assay: inconclusive

How did CC(=O)c1cccc(S(=O)(=O)N2CCCC(c3nc(-c4ccc(C)o4)no3)C2)c1 (stereo not drawn) do in these assays?
L3MBTL1 block: -5%; JMJD2A Tudor inh: -23%; HP1b binding inh: 3%; BAZ2B inh: -29%; G9a inh: 4µM*; Sfp inh: 56µM*; Sfp PPTase conf: 24µM*

What do the screens show for `CC(C)OC(=O)c1c(NC(=O)C2c3ccccc3Oc3ccccc32)sc2c1CCCC2`?
JMJD2A Tudor inh: -6%; HP1b binding inh: 25%; BAZ2B inh: -1%; G9a inh: 2%[59 µM]

Results for COc1cccc(CNC(=O)c2ccc3c(c2)sc2nc(-c4ccccc4)cn23)c1OC ?
JMJD2A Tudor inh: -7%; HP1b binding inh: 44%; BAZ2B inh: 1%; G9a inh: -7%[59 µM]

Results for Cc1ccc(NC(=S)NC(=O)c2sc3ccccc3c2Cl)c(C(=O)O)c1 ?
L3MBTL1 block: -14%; BAZ2B inh: 50µM*; G9a inh: 45µM*; Sfp inh: 16µM*; Sfp PPTase conf: 53µM*

Results for CCOC(=O)NNc1nncc2ccccc12 ?
L3MBTL1 block: 5%; JMJD2A Tudor inh: 1%; HP1b binding inh: 29%; BAZ2B inh: -11%; G9a inh: -41%[2.33 µM]; Sfp inh: 35µM*!; Sfp PPTase conf: 10%[53.7 µM]; Sfp gel assay: inconclusive

How did CCc1ccc(-n2nc(C)c3c(C(=O)Nc4cccc(C(F)(F)F)c4)cc(C)nc32)cc1 do in these assays?
JMJD2A Tudor inh: 30%; HP1b binding inh: 99%; BAZ2B inh: 32%[57.1 µM]; G9a inh: 32%[59 µM]

How did CCC1=C(c2ccc(C)cc2)S(=O)(=O)N=C1N1CCC(C(=O)Nc2ccccc2C(=O)OC)CC1 do in these assays?
JMJD2A Tudor inh: -28%; HP1b binding inh: inconclusive; BAZ2B inh: -14%; G9a inh: 9%[59 µM]

Results for Cc1nc2ccccn2c1C(O)(c1ccccc1)c1ccccc1 ?
JMJD2A Tudor inh: -24%

What do the screens show for `COC(=O)c1c(N2C(=O)CC(Sc3ccccc3C(=O)O)C2=O)sc2c1CCCC2` (stereo not drawn)?
L3MBTL1 block: -4%; JMJD2A Tudor inh: -29%; HP1b binding inh: 7%; BAZ2B inh: 50µM*; G9a inh: 1.4µM*; Sfp inh: 1.6µM*; Sfp PPTase conf: 33µM*

What do the screens show for `Nn1c(Nc2ccccc2)nc2sc3c(c2c1=O)CCCC3`?
L3MBTL1 block: -4%; JMJD2A Tudor inh: -28%; HP1b binding inh: -10%; BAZ2B inh: -15%; G9a inh: -8%; Sfp inh: -15%

Results for c1ccc(Cc2nn3c(COc4ccccc4)nnc3s2)cc1 ?
L3MBTL1 block: -3%; JMJD2A Tudor inh: inconclusive; HP1b binding inh: inconclusive; BAZ2B inh: -28%; G9a inh: 5µM*; Sfp inh: 14µM*; Sfp PPTase conf: 19µM*

How did CCc1c(C)nc2cc(-c3ccc(OC)c(OC)c3)nn2c1N1CCCC1 do in these assays?
L3MBTL1 block: -6%; JMJD2A Tudor inh: -18%; HP1b binding inh: 12%; BAZ2B inh: 3%; G9a inh: 3%; Sfp inh: 6.3µM*; Sfp PPTase conf: inconclusive
